Screening results from PubChem BioAssay.
CYP2C9 activ = activators of human CYP2C9; actives 1.4% (n = 96,000); activation factor at 5 µM; AID 1024; P11712; recombinant CYP2C9, luciferin-H conversion, luminescence; hits give high values; factor 1 = untreated enzyme, 0 = blocked;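 active = activation factor of 2 or more for CYP2C9 at a 5 µM dose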;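 also: 0 = sulfaphenazole-blocked wells and 1 = vehicle-only wells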
Target sequence (P11712 whole entry, looked up): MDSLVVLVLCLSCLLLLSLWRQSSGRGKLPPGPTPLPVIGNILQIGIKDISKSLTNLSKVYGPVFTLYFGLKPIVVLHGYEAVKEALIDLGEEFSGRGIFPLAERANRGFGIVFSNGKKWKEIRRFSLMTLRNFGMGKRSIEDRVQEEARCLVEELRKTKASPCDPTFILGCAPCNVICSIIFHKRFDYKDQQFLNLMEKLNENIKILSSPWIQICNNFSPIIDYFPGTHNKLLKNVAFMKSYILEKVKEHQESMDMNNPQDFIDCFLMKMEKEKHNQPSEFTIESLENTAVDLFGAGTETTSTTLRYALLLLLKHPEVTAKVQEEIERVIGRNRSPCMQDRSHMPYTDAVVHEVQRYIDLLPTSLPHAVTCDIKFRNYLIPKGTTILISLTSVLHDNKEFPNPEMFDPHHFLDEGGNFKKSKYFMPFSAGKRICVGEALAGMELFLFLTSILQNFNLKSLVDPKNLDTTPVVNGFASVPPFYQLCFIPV
Mac1 fbg enh = enhancers of human CD11b/CD18 binding to fibrinogen. P05107+P11215. K562 CD11b/CD18 adhesion to fibrinogen, ATPlite luminescence. activation, % at 10 µM. actives 0.07% (n = 93,000);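 active = 10 µM primary screen giving 50% or more activity, confirmed by 40% or more on retest at that dose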
CYP2C19 act = cytochrome P450 2C19 (human) activation | P33261 | recombinant CYP2C19, luciferin-H EGE luminescence; hits give high values; 0 = fully inhibited enzyme, 1 = untreated enzyme | activation factor at 5 µM | 96,000 tested, under 10 active;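 active = activation factor of at least 2 at 5 µM in the primary screen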;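 also: 0 = wells with 2.5 mM tranylcypromine and 1 = vehicle-only wells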
CYP2C9 inhib = human CYP2C9 inhibition; P11712; CYP2C9 Supersomes, luciferin-H conversion, luminescence; inhibition, % at 5 µM; actives 20% (n = 96,000); AID 777;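 active = blocking of liver enzyme CYP2C9 beyond about 50% at 5 µM, limit read from the data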
Mac1 fbg inh = CD11b/CD18-fibrinogen binding inhibition | inhibition, % at 10 µM | P05107+P11215 | AID 1497 | K562 CD11b/CD18 adhesion to fibrinogen, ATPlite luminescence; Mn2+ added to activate the integrin | actives 0.54% (n = 93,000);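 active = primary inhibition of 50% or more at 10 µM, then 40% or more on retest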
CYP2C19 inh = human CYP2C19 inhibition; CYP2C19 Supersomes, luciferin-H EGE luminescence, 30 min; AID 778; inhibition, % at 5 µM; actives 21% (n = 96,000); P33261;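 active = CYP2C19 inhibition above a set limit at 5 µM in the primary screen, cut at about 50% in these data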;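 also: plate controls were negative control wells for no effect and 2.5 mM tranylcypromine positive control for full effect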
* = called active by the depositor; . = no result given. The list is not random: actives were taken first. Their share in the collection is about 28%.

SMILES | CYP2C9 activ | Mac1 fbg enh | CYP2C19 act | CYP2C9 inhib | Mac1 fbg inh | CYP2C19 inh
O=C(NC1CCCC1)c1ccc2nc(-c3ccco3)c(-c3ccco3)nc2c1 | 0.4 | -3 | 0.8 | 59* | 6 | 22
COC(=O)c1cc(-c2ccc3c(c2)OCO3)nc2ccccc12 | 0.6 | -3 | 0.9 | 39 | 6 | 7
CCOC(=O)C1=C(N)OC2=C(C(=O)CCC2)C1c1cccs1 (centres undefined) | 0.2 | 0 | 0.1 | 80* | -1 | 88*
O=C(CCl)Nc1cc(-c2ccccc2)nn1-c1ccccc1 | 0.4 | 1 | 0.2 | 60* | 8 | 83*
COc1ccc(CNc2ccc3c(c2)ncn3-c2ccccc2OC)cc1 | 0.5 | . | 0.5 | 54* | . | 52*
COc1ccc(C2C(C(=O)OCC3CCCO3)=C(C)NC3=C2C(=O)CC(c2ccco2)C3)cc1O (centres undefined) | 0.7 | . | 0.8 | 33 | . | 18
Cc1ccc(Cl)cc1NC(=O)Cn1cccc1 | 0.9 | 4 | 0.8 | 6 | -9 | 20
COc1cc2c(cc1NC(=O)CN(C)Cc1ccc(OC)c(OC)c1)oc1ccccc12 | . | 0 | . | . | 14 | .
FC(F)(F)c1cnc2c(c1)Nc1ccccc1S2 | 0.8 | -3 | 0.7 | 16 | -3 | 30
O=C(CSc1nnc(-c2ccccc2)n1Cc1ccco1)Nc1ccc2c(c1)OCCO2 | 0.5 | 1 | 0.4 | 55* | -7 | 56*
CSc1ccccc1NC(=O)Nc1ccc(F)c(Cl)c1 | 1 | . | 1 | 0 | . | -4
CCOC(=O)NC(c1cccc(Cl)c1)C1CCCCCC1=O (centres undefined) | 0.4 | 3 | 0 | 56* | 26 | 97*
Cc1cc(C(=O)OCC(=O)NCCCN2CCCC2=O)c2ccccc2n1 | 1 | . | 1 | -4 | . | 0
Cc1nn(-c2ccccc2)c(OC(=O)c2cccs2)c1S(=O)(=O)c1ccccc1 | 0.2 | . | 0.4 | 80* | . | 62*
CCOC(=O)c1sc(NC(=O)CSc2nc(-c3ccco3)cc(C(F)(F)F)n2)c(C(=O)OC)c1C | 0.3 | . | 0.5 | 72* | . | 46
O=C(O)Cn1nnnc1SCC(=O)Nc1ccc(OC(F)(F)F)cc1 | 1.1 | -5 | 1.2 | -14 | 7 | -18
Cn1cnnc1SCC(=O)Nc1sc2c(c1C(N)=O)CCC2 | 0.7 | . | 1 | 33 | . | -2
CCc1cc2c(N3CCCCC3)ncnc2s1 | 0.3 | -2 | 0.1 | 65* | -10 | 87*
COc1ccc(CNC(=O)CN(c2cc(C)cc(C)c2)S(=O)(=O)c2c(C)noc2C)cc1 | 0.8 | 0 | 0.6 | 23 | -19 | 37
COc1ccc(OCC(=O)Nc2ccc(S(=O)(=O)N3CCCCCC3)cc2)cc1 | 0.1 | -2 | 0.7 | 86* | -2 | 30
COc1ccc(NC(=O)C2CCN(Cc3cnn(-c4ccccc4)c3-n3cccc3)CC2)cc1OC | 0.6 | -5 | 0.9 | 41 | 13 | 8
COCCOC(=O)C1=C(C)N=C2SCCC(=O)N2C1c1cccc(Br)c1 (centres undefined) | 0.5 | -1 | 0.7 | 47 | -9 | 30
CCN(c1ccccc1)S(=O)(=O)c1cc(OC)ccc1OC | 0.3 | -5 | 0.1 | 69* | 3 | 90*
Cc1ccc(-c2cc(C(F)F)n3ncc(C(=O)N4CCN5CCCC5C4)c3n2)cc1 (centres undefined) | 0.6 | 2 | 1.1 | 37 | -3 | -7
COc1cccc(NC(=O)CCN2CCC(C(N)=O)CC2)c1 | 1.2 | -1 | 1 | -16 | -7 | -4
SMILES | CYP2C9 activ | Mac1 fbg enh | CYP2C19 act | CYP2C9 inhib | Mac1 fbg inh | CYP2C19 inh
O=C1CCC(C(=O)OCC(=O)c2c[nH]c3ccccc23)=NN1 | . | -1 | . | . | -2 | .
O=C(c1cnn2c(C(F)F)cc(C3CC3)nc12)N1CCCC1 | 1.3 | -3 | 0.9 | -25 | -46 | 9
c1ccc(-c2nn3c(Cn4nnc5ccccc54)nnc3s2)nc1 | 0.6 | 30 | 0.2 | 39 | -34 | 78*
Cc1ccc(S(=O)(=O)N2C(=O)C(c3ccccc3)SC2=Nc2ccccc2)cc1 (centres undefined) | 0.8 | -5 | 0.9 | 21 | -8 | 14
COc1ccc(S(=O)(=O)Cc2ccc(C(=O)N3CCN(C4CCCCC4)CC3)o2)cc1 | 0.3 | 3 | 1 | 66* | -12 | 2
COc1ccc(CCNc2ncnc3c2oc2ccccc23)cc1OC | 0.6 | . | 0.4 | 39 | . | 57*
CCCc1ccc(Oc2cn[nH]c2-c2ccc(O)c(C)c2O)cc1 | 0 | -11 | 0 | 99* | 101* | 98*
CC(=O)Nc1ccccc1NS(=O)(=O)c1ccc(Cl)cc1 | 0.6 | -3 | 0.1 | 45 | 9 | 91*
Cn1ccs/c1=N\S(=O)(=O)c1ccc(Br)cc1 | 2.4* | . | 0.6 | -141 | . | 37
Cc1nn(Cc2ccc(Cl)cc2Cl)c(C)c1NC(=O)c1ccc(COc2cc(Cl)ccc2Cl)o1 | 0.5 | . | 0.7 | 47 | . | 32
COc1ccc(S(=O)(=O)N(C)CC(=O)Nc2cccc(C(C)=O)c2)cc1 | 0.6 | 3 | 0.1 | 38 | -4 | 88*
Cc1ccc(C2C3=C(CC(C)(C)CC3=O)N(CCN3CCOCC3)C3=C2C(=O)CC(C)(C)C3)cc1 | 1.1 | -2 | 1.1 | -6 | 8 | -10
CCCn1c(Sc2nnnn2-c2ccccc2)n[nH]c1=O | 0.8 | 1 | 0.9 | 17 | -2 | 13
Cc1ccc(C(=O)Nc2cc3c(oc2=O)CCCC3=O)cc1 | 0.9 | . | 1 | 9 | . | -1
Cc1ccc(-c2nc3ncccc3o2)cc1NC(=O)c1cc2ccccc2o1 | 0.6 | 1 | 0.8 | 44 | -6 | 20
Cc1cc(F)ccc1S(=O)(=O)Nc1ccccc1C(=O)Nc1ccccc1N1CCOCC1 | 0.1 | . | 0.2 | 87* | . | 83*
Cc1sc(NC(=O)c2ccco2)c(C(c2cccnc2)N2CCN(c3ccc(F)cc3)CC2)c1C (centres undefined) | 0 | 2 | 0 | 99* | 8 | 95*
Cc1cc(C(=O)CSc2nnc(N)s2)c(C)n1Cc1cccs1 | . | -3 | . | . | 60 | .
O=C(Oc1cc(-c2ccccc2)no1)c1cccc(C(F)(F)F)c1 | 0.9 | 1 | 1.1 | 6 | -14 | -12
CCOC(=O)c1c(NC(NC(C)=O)C(Cl)(Cl)Cl)sc(C(C)=O)c1C (centres undefined) | 0.5 | . | 0.6 | 54* | . | 38
C=CCn1c(CSc2nc3ccccc3s2)nnc1SCC(=O)OCC | 0.6 | -3 | 0.2 | 42 | -56 | 77*
N#Cc1nc(Cc2ccccc2)oc1NCc1ccccc1Cl | 0.4 | 1 | 0.4 | 56* | 17 | 63*
COc1ccc2nc(C)cc(SCC(=O)NNC(=O)COc3ccccc3)c2c1 | 0.9 | . | 0.9 | 15 | . | 9
CCc1ccccc1S(=O)(=O)Cc1ccc(C(=O)N2CCN(c3ccccn3)CC2)o1 | 1 | 4 | 0.6 | 5 | 6 | 39
COc1cccc(CNC(=O)CSCc2cnn(-c3ccccc3)c2-n2cccc2)c1OC | 0 | 7 | 0.1 | 97* | -6 | 94*
